From PubChem BioAssay AID1159580 (chemical genetic matrix, 2015)
Screen size: about 5,500 compounds; about 2,000 (36%) were called active. About 18% were inconclusive and are not listed. Cut-off read from the data, not from the text of the source: active = normalized growth mostly below about 0.91 (no sharp cut-off); inconclusive = no clear call, values can overlap the other calls; inactive = mostly above about 0.92. This is one part of the list.

Test: chemical genetic growth profiling, strain panel (AID 1159580);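 note: tested at 20 µM; growth read once vehicle control cultures reached saturation at 30 °C; 1 = growth at the plate median or of vehicle wells; lower values mean less growth of the strain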
Conditions: growth OD

Measured: normalized growth

COc1ccc(-c2oc3c(CC=C(C)C)c(O[C@@H]4O[C@H](CO)[C@@H](O)[C@H](O)[C@H]4O)cc(O)c3c(=O)c2O[C@@H]2O[C@@H](C)[C@H](O)[C@@H](O)[C@H]2O)cc1
inactive: S. cerevisiae deletion strains, locus YJR066W, strain TOR1, active compounds read low 0.949 | S. cerevisiae deletion strains, locus YKL009W, strain mrt4, active compounds read low 0.963 | S. cerevisiae deletion strains, locus YKL068W, active compounds read low 0.986 | S. cerevisiae deletion strains, locus YKL085W, strain MDH1 (second series), active compounds read low 0.975 | S. cerevisiae deletion strains, locus YKL085W, strain MDH1, active compounds read low 0.975 | S. cerevisiae deletion strains, locus YKL160W, strain elf1, active compounds read low 1 | S. cerevisiae deletion strains, locus YKL190W, strain CNB1, active compounds read low 1.02 | S. cerevisiae deletion strains, locus YKR001C, strain vps1, active compounds read low 0.993 | S. cerevisiae deletion strains, locus YKR026C, strain gcn3, active compounds read low 1.04 | S. cerevisiae deletion strains, locus YKR091W, strain srl3, active compounds read low 1.03 | S. cerevisiae deletion strains, locus YLL001W, strain dnm1, active compounds read low 1.01 | S. cerevisiae deletion strains, locus YLL026W, active compounds read low 1.04 | S. cerevisiae deletion strains, locus YLL041C, strain sdh2, active compounds read low 1.04 | S. cerevisiae deletion strains, locus YLR027C, strain aat2, active compounds read low 1.03 | S. cerevisiae deletion strains, locus YLR039C, strain RIC1, active compounds read low 1.01 | S. cerevisiae deletion strains, locus YLR058C, strain SHM2, active compounds read low 0.988 | S. cerevisiae deletion strains, locus YLR102C, strain apc9, active compounds read low 0.974 | S. cerevisiae deletion strains, locus YLR113W, strain HOG1, active compounds read low 1.04 | S. cerevisiae deletion strains, locus YLR221C, strain rsa3, active compounds read low 1.04 | S. cerevisiae deletion strains, locus YLR258W, strain gsy2, active compounds read low 1.01 | S. cerevisiae deletion strains, locus YLR262C, strain YPT6 (second series), active compounds read low 1.05 | S. cerevisiae deletion strains, locus YLR262C, strain YPT6, active compounds read low 0.971 | S. cerevisiae deletion strains, locus YLR268W, strain sec22, active compounds read low 0.969 | S. cerevisiae deletion strains, locus YLR320W, strain mms22, active compounds read low 1.04 | S. cerevisiae deletion strains, locus YLR330W, strain CHS5, active compounds read low 1.01 | S. cerevisiae deletion strains, locus YLR342W, strain FKS1 (second series), active compounds read low 1.06 | S. cerevisiae deletion strains, locus YLR342W, strain FKS1, active compounds read low 1.04 | S. cerevisiae deletion strains, locus YLR357W, strain rsc2, active compounds read low 1.02 | S. cerevisiae deletion strains, locus YLR370C, strain arc18, active compounds read low 1.02 | S. cerevisiae deletion strains, locus YLR371W, strain rom2, active compounds read low 0.965 | S. cerevisiae deletion strains, locus YLR384C, strain iki3, active compounds read low 1.01 | S. cerevisiae deletion strains, locus YLR418C, strain cdc73, active compounds read low 0.998 | S. cerevisiae deletion strains, locus YML016C, strain PPZ1, active compounds read low 1 | S. cerevisiae deletion strains, locus YML032C, strain rad52, active compounds read low 1 | S. cerevisiae deletion strains, locus YML120C, strain ndi1, active compounds read low 1.02 | S. cerevisiae deletion strains, locus YML124C, strain tub3, active compounds read low 0.975 | S. cerevisiae deletion strains, locus YMR058W, strain fet3, active compounds read low 1.04 | S. cerevisiae deletion strains, locus YMR078C, strain ctf18, active compounds read low 0.977 | S. cerevisiae deletion strains, locus YMR125W, strain sto1, active compounds read low 1.04 | S. cerevisiae deletion strains, locus YMR129W, active compounds read low 1.04 | S. cerevisiae deletion strains, locus YMR205C, strain PFK2, active compounds read low 1.04 | S. cerevisiae deletion strains, locus YMR223W, strain ubp8, active compounds read low 0.979 | S. cerevisiae deletion strains, locus YMR231W, strain pep5, active compounds read low 1 | S. cerevisiae deletion strains, locus YMR263W, strain SAP30, active compounds read low 1 | S. cerevisiae deletion strains, locus YMR307W, strain GAS1, active compounds read low 1.15 | S. cerevisiae deletion strains, locus YNL067W, strain RPL9B, active compounds read low 0.963 | S. cerevisiae deletion strains, locus YNL071W, strain lat1, active compounds read low 1.03 | S. cerevisiae deletion strains, locus YNL128W, strain TEP1, active compounds read low 0.974 | S. cerevisiae deletion strains, locus YNL183C, strain NPR1, active compounds read low 0.952 | S. cerevisiae deletion strains, locus YNL209W, strain ssb2, active compounds read low 1.03 | S. cerevisiae deletion strains, locus YNL233W, strain BNI4, active compounds read low 0.99 | S. cerevisiae deletion strains, locus YNL248C, strain rpa49, active compounds read low 1.04 | S. cerevisiae deletion strains, locus YNL250W, strain rad50, active compounds read low 0.93 | S. cerevisiae deletion strains, locus YNL271C, strain bni1, active compounds read low 0.965 | S. cerevisiae deletion strains, locus YNL298W, strain CLA4, active compounds read low 0.981 | S. cerevisiae deletion strains, locus YNL307C, strain MCK1, active compounds read low 0.979 | S. cerevisiae deletion strains, locus YNL322C, strain KRE1 (second series), active compounds read low 1.03 | S. cerevisiae deletion strains, locus YNR049C, strain mso1, active compounds read low 1.03 | S. cerevisiae deletion strains, locus YNR052C, strain pop2, active compounds read low 0.984 | S. cerevisiae deletion strains, locus YOL012C, strain htz1 0.851 | S. cerevisiae deletion strains, locus YOL147C, strain pex11, active compounds read low 0.989 | S. cerevisiae deletion strains, locus YOR001W, strain rrp6, active compounds read low 1.05 | S. cerevisiae deletion strains, locus YOR061W, strain CKA2, active compounds read low 0.992 | S. cerevisiae deletion strains, locus YOR069W, strain VPS5, active compounds read low 0.999 | S. cerevisiae deletion strains, locus YOR070C, strain gyp1, active compounds read low 1.01 | S. cerevisiae deletion strains, locus YOR080W, strain dia2, active compounds read low 1.04 | S. cerevisiae deletion strains, locus YOR083W, strain WHI5, active compounds read low 0.988 | S. cerevisiae deletion strains, locus YOR106W, strain vam3, active compounds read low 0.989 | S. cerevisiae deletion strains, locus YOR136W, strain idh2, active compounds read low 0.985 | S. cerevisiae deletion strains, locus YOR144C, strain elg1, active compounds read low 1 | S. cerevisiae deletion strains, locus YOR184W, strain ser1, active compounds read low 0.984 | S. cerevisiae deletion strains, locus YOR231W, strain MKK1, active compounds read low 1.02 | S. cerevisiae deletion strains, locus YOR265W, strain rbl2, active compounds read low 1.02 | S. cerevisiae deletion strains, locus YOR270C, strain vph1, active compounds read low 0.999 | S. cerevisiae deletion strains, locus YOR290C, strain snf2, active compounds read low 0.981 | S. cerevisiae deletion strains, locus YOR316C, strain cot1, active compounds read low 0.976 | S. cerevisiae deletion strains, locus YPL051W, strain arl3, active compounds read low 1.02 | S. cerevisiae deletion strains, locus YPL055C, strain LGE1, active compounds read low 1 | S. cerevisiae deletion strains, locus YPL078C, strain atp4, active compounds read low 0.986 | S. cerevisiae deletion strains, locus YPL106C, strain sse1, active compounds read low 1.04 | S. cerevisiae deletion strains, locus YPL240C, strain hsp82, active compounds read low 1.02 | S. cerevisiae deletion strains, locus YPL241C, strain CIN2, active compounds read low 0.99 | S. cerevisiae deletion strains, locus YPL256C, strain CLN2, active compounds read low 1 | S. cerevisiae deletion strains, locus YPR119W, strain clb2, active compounds read low 0.98 | S. cerevisiae deletion strains, locus YPR141C, strain kar3, active compounds read low 0.968 | S. cerevisiae deletion strains, locus YPR163C, strain tif3, active compounds read low 0.978 | S. cerevisiae deletion strains, locus YPR167C, strain met16, active compounds read low 0.983 | S. cerevisiae deletion strains, strain wtn01, active compounds read low 0.986 | S. cerevisiae strains, strain wild type, active compounds read low 1.01
